Measured values reported in PubChem BioAssay AID1578 (Sanford-Burnham Center for Chemical Genomics, 2009).
In all, about 290,000 compounds went through this assay and about 3,000 (1%) were called active. The full list was thinned out, with actives kept by preference. Values without a mark were called inactive. No stated cut-off is given here; in the data, active means inhibition mostly above about 36% (no sharp cut-off); inactive means mostly below about 34%.

experiment: inhibition of NOD1-driven NF-kB reporter – cell-based, luminescence, uHTS, primary screen (AID 1578); details: NOD1-driven NF-kB luciferase reporter cells, at 4 µM, active compounds read high;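 further: HEK-293T reporter cells stimulated with the NOD1 agonist gamma-tri-DAP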

| SMILES | inhibition |
| --- | --- |
| COc1cc(NC(=O)c2cnn3c(C(F)F)cc(C4CC4)nc23)c(OC)cc1Cl | -21.7% |
| c1ccc2c(CSc3ncnc4nc[nH]c34)cccc2c1 | 71.3% (active) |
| O=C(NCCOc1ccccc1)C1CCC(=O)N(CCCN2CCOCC2)C1 (stereo not drawn) | -28.6% |
| COCCCN=C1NN=C(c2cc(C)n(Cc3ccco3)c2C)CS1 | -8.2% |
| O=C(Nc1ccc(Cl)cc1)Nc1ccccc1Sc1ncc([N+](=O)[O-])s1 | -6.5% |
| CCOC(CNc1cc(C)nc2c(-c3ccccc3OC)c(C)nn12)OCC | -6.1% |
| O=C(CCN1C(=O)C2CC=C(Cl)CC2C1=O)NC1CCCCC1 (stereo not drawn) | -1.2% |
| COc1ccc(C2(C)NC(=O)N(CC3CCCCC3)C2=O)cc1 (stereo not drawn) | 1.3% |
| COc1ccc(OCC(=O)NCCCn2ccnc2)cc1 | 9.1% |
| CCC(Oc1ccccc1OC)C(=O)N1CC(=O)Nc2ccccc21 (stereo not drawn) | 29% |
| Cc1sc2nc(CSCC(=O)N(CCC#N)c3ccccc3)[nH]c(=O)c2c1C | -2.8% |
| Cc1cc2cc(C)c(NCCNC(=O)c3ccccc3Cl)nc2cc1C | -21.1% |
| Cc1cc(C(=O)COC(=O)c2ccco2)c(C)n1Cc1ccco1 | 45.8% (active) |
| Fc1ccc(-n2ncc3c(SCc4cccnc4)ncnc32)cc1 | -6.1% |
| O=C(NCCCn1ccnc1)/C(=C\c1cccnc1)NC(=O)c1ccco1 | -5.2% |
| c1csc(-c2nc(N3CCOCC3)c3ccccc3n2)c1 | -9.5% |
| O=C(CSc1nccn1Cc1ccc(F)cc1)NC1CCCC1 | -2.9% |
| N#Cc1c(Nc2ccccc2)sc(C(=O)c2ccccc2)c1N | 0.9% |
| O=[N+]([O-])c1ccc(N=NN(CCO)CCO)cc1 | 6.1% |
| COc1ccc([N+](=O)[O-])c(S(=O)(=O)c2ccc(Cl)cc2)n1 | 79.2% (active) |
| COc1cc(S(=O)(=O)NCc2ccncc2)c(OC)cc1C | -15.2% |

| SMILES | inhibition |
| --- | --- |
| CC(C)(C)c1ccc(NC(=O)N2CCN(c3ccc([N+](=O)[O-])cn3)CC2)cc1 | 29.4% (active) |
| O=C(NC(=S)Nc1nc(-c2cccc([N+](=O)[O-])c2)cs1)c1cc(Cl)ccc1Cl | 13.4% |
| CC1(C)Oc2nc3ccccc3n2/C1=C\C#N | 42% (active) |
| CC(=O)c1ccc(OCc2cc(C(=O)NC3CCCCC3)no2)cc1 | -46.8% |
| COc1ccc(CNC(=O)/C=C/c2ccc(OCCCF)cc2)cc1 | -6.2% |
| N#CCOC(=O)[C@H](Cc1ccccc1)N1C(=O)c2ccccc2C1=O | -3.8% |
| COCCNC(=O)C(C)N1c2cccc3cccc(c23)S1(=O)=O (stereo not drawn) | -37.7% |
| CCC(=O)NCCc1nc2cc(NC(=O)COc3ccccc3)ccc2n1C | -21.6% |
| O=C(CSc1nc2ccccc2s1)c1ccc(O)cc1O | 0.6% |
| O/N=C/c1ccccc1Oc1ccccc1 | 22.6% |
| O=C(N/N=C/c1cccc(OC(=O)c2cccc(Br)c2)c1)c1ccncc1 | -35% |
| COc1ccc(-c2csc3ncnc(Cl)c23)cc1 | -16.4% |
| COc1ccc(OCC(=O)N2CCc3ccccc3C2)cc1 | -21.2% |
| Cc1cc2oc(=O)cc(Cn3ncc(Cl)c(Cl)c3=O)c2cc1Cl | 56.2% (active) |
| C=CCNC(=O)c1ccccc1NC(=O)COc1ccccc1 | 27.8% |
| COCCNC(=S)N1CCOCC1 | -13.4% |
| Cc1ccc(CSC2=NCCN2C(=O)C(C)Oc2ccccc2)cc1 (stereo not drawn) | -38.3% |
| Cc1cc(N/N=C/c2cccc(Cl)c2)nc(-n2nc(C)cc2C)n1 | -0.3% |
| O=C(c1nc2ccc(Cl)cn2c1CN1CCC[C@H]1CO)N1CCCCCCC1 | -22% |
| O=P(c1ccccc1)(c1ccccc1)C1CCCO1 (stereo not drawn) | 4.7% |
| O=C(/C=C/c1ccccc1Cl)NCCc1ccc(F)cc1 | -61.3% |

| SMILES | inhibition |
| --- | --- |
| CC(C(=O)NC1CCCC1)N(C(=O)Cn1nnc(-c2ccc(F)cc2)n1)c1ccccc1F (stereo not drawn) | 82.7% (active) |
| CCc1ccnc(NS(=O)(=O)c2ccc3c(c2)CCO3)c1 | -5.6% |
| CC(C)(C)c1ccc(C(=O)Nc2ccc(Oc3cccnc3)nc2)cc1 | 29% |
| CC(C)CCN1C(=O)c2ccccc2C1C(=O)NCc1cccnc1 (stereo not drawn) | 7.5% |
| C=C1CCC[C@]2(C)C[C@H]3OC(=O)C(CN4CCCCC4CO)[C@H]3CC12 (stereo partly drawn) | 80.3% (active) |
| Cc1ccc(S(=O)(=O)N2CCC(C(=O)NCCCN3CCCC3=O)CC2)cc1C | -29.3% |
| CCC(C)C(Nc1ncnc2scc(-c3ccccc3)c12)C(=O)O (stereo not drawn) | -21% |
| CCOC(=O)C1CCN(S(=O)(=O)c2c(Cl)ccc3nonc23)CC1 | 102% (active) |
| CCOc1ccc(/C=C/c2c([N+](=O)[O-])c(=O)n(C)c(=O)n2C)cc1 | -27.7% |
| O=S(=O)(NC1CC1)c1ccccc1 | -1% |
| Cn1ncc(N2CCN(C(=O)c3ccc(Cl)cc3)CC2)c(Cl)c1=O | -21.9% |
| CC(C)(C)c1ccc(C(=O)Nc2ccc(CC(=O)O)cc2)o1 | 76.3% (active) |
| NC(=O)N/N=C(/CCCCCC/C(=N\NC(N)=O)c1ccccc1)c1ccccc1 | 36.6% (active) |
| CCC(C)NC(=O)Cn1cc2c(n1)CCC(C)C2 (stereo not drawn) | 7.9% |
| Cc1cc(CNC(=O)c2cccc([N+](=O)[O-])c2)c2ccccc2n1 | 47.9% (active) |
| Cc1cc(C)cc(OCC(=O)Nc2ccncc2)c1 | 30.1% |
| COc1cccc(-c2nnc3sc(C4CCCCC4)nn23)c1 | 96.4% (active) |
| CC1CC(NC(=O)c2ncn[nH]2)CC(C)(C)C1 (stereo not drawn) | 84.5% (active) |
| CN1CCN(C(c2ccc(C(F)(F)F)cc2)c2ccc3cccnc3c2O)CC1 (stereo not drawn) | 23.8% |
| CCCCNC(=S)N/N=C1\C(=O)c2cccc3cccc1c23 | -56.3% |
| Cc1ccc(C(C)C)c(OCCNC(=O)c2ccccc2O)c1 | -22.6% |
